{
  "source": "the supplement of paper PMC12636033",
  "note": "± gives the standard deviation of the averaged measurements. The full ranking holds about 33,000 sequences; the median of “E-score (rank enrichment, -0.5 to 0.5)” is about -0.0075, and the highest 2% start at about 0.23. The list comes from a sample in which the highest values are over-represented; it also holds similar and randomly drawn sequences.",
  "data": [
    {"tested_on": "WT Max(13-93) synthetic (M65Nle)", "test": "PBM 8-mer E-score (E-score (rank enrichment, -0.5 to 0.5)); higher = stronger preferential binding", "description": "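Protein binding microarray (universal PBM chip covering all 10-mers in fixed probe flanks) with chemically synthesized human Max(13-93) bHLH-LZ analogs (not full-length Max) bearing noncanonical residues (hArg, Tha, Aib, Nle at 65) and aromatic Cys staples. Read-out per 8-mer (and its reverse complement): E-score (rank-based enrichment, -0.5 to 0.5) and Z-score of median probe intensity.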", "values": [
      {"sequence": "AACCAGCA", "PBM 8-mer E-score": "-0.0798 ± 0.12"},
      {"sequence": "AACGTACG", "PBM 8-mer E-score": "0.157 ± 0.067"},
      {"sequence": "AAATGGGC", "PBM 8-mer E-score": "-0.1 ± 0.011"},
      {"sequence": "GGTATACA", "PBM 8-mer E-score": "0.0958 ± 0.069"},
      {"sequence": "AGGCCAAA", "PBM 8-mer E-score": "-0.0704 ± 0.025"},
      {"sequence": "GGGCATGA", "PBM 8-mer E-score": "-0.0171 ± 0.012"},
      {"sequence": "CACGACCC", "PBM 8-mer E-score": "-0.0381 ± 0.027"},
      {"sequence": "ATGCATCG", "PBM 8-mer E-score": "0.0483 ± 0.15"},
      {"sequence": "GCGTTTAA", "PBM 8-mer E-score": "0.0231 ± 0.056"},
      {"sequence": "AGTGCGTG", "PBM 8-mer E-score": "0.0848 ± 0.032"},
      {"sequence": "CACGCGGG", "PBM 8-mer E-score": "0.224 ± 0.044"},
      {"sequence": "CCAGGCGG", "PBM 8-mer E-score": "-0.0313 ± 0.028"},
      {"sequence": "ACATATCA", "PBM 8-mer E-score": "0.252 ± 0.013"},
      {"sequence": "GGTTTAAC", "PBM 8-mer E-score": "0.0486 ± 0.048"},
      {"sequence": "GTATCGAA", "PBM 8-mer E-score": "-0.0312 ± 0.052"},
      {"sequence": "GCCTACAC", "PBM 8-mer E-score": "-0.0291 ± 0.029"},
      {"sequence": "ACATGATC", "PBM 8-mer E-score": "0.241 ± 0.024"},
      {"sequence": "ATTAAACA", "PBM 8-mer E-score": "0.095 ± 0.031"},
      {"sequence": "ATAGGTAA", "PBM 8-mer E-score": "0.0523 ± 0.015"},
      {"sequence": "TATTACAA", "PBM 8-mer E-score": "0.181 ± 0.024"},
      {"sequence": "GCTGGCCA", "PBM 8-mer E-score": "-0.0533 ± 0.076"},
      {"sequence": "CAATATGA", "PBM 8-mer E-score": "0.183 ± 0.027"},
      {"sequence": "GGACTGCA", "PBM 8-mer E-score": "-0.017 ± 0.043"},
      {"sequence": "AATAATGA", "PBM 8-mer E-score": "0.259 ± 0.073"},
      {"sequence": "ACATGTAG", "PBM 8-mer E-score": "0.329 ± 0.031"},
      {"sequence": "CGTGGCTA", "PBM 8-mer E-score": "0.193 ± 0.013"},
      {"sequence": "AAACACAG", "PBM 8-mer E-score": "0.153 ± 0.053"},
      {"sequence": "AGTATCTA", "PBM 8-mer E-score": "0.253 ± 0.022"},
      {"sequence": "ATACTATA", "PBM 8-mer E-score": "0.22 ± 0.019"},
      {"sequence": "GAAATATA", "PBM 8-mer E-score": "0.219 ± 0.035"},
      {"sequence": "AAATGTGA", "PBM 8-mer E-score": "0.026 ± 0.14"},
      {"sequence": "GATTATAA", "PBM 8-mer E-score": "0.134 ± 0.066"},
      {"sequence": "CGTTATAA", "PBM 8-mer E-score": "0.0918 ± 0.12"},
      {"sequence": "ATCACATA", "PBM 8-mer E-score": "0.175 ± 0.13"},
      {"sequence": "CAAGCATG", "PBM 8-mer E-score": "0.24 ± 0.053"},
      {"sequence": "CCCCTAGA", "PBM 8-mer E-score": "0.0696 ± 0.042"},
      {"sequence": "GTCGGTCA", "PBM 8-mer E-score": "-0.151 ± 0.14"},
      {"sequence": "CAAAAACC", "PBM 8-mer E-score": "0.241 ± 0.035"},
      {"sequence": "ATTCGGGA", "PBM 8-mer E-score": "-0.128 ± 0.12"},
      {"sequence": "CGCGGCCA", "PBM 8-mer E-score": "-0.0571 ± 0.036"},
      {"sequence": "CGTTCGAC", "PBM 8-mer E-score": "-0.123 ± 0.034"},
      {"sequence": "GAGCGCTA", "PBM 8-mer E-score": "-0.0703 ± 0.047"},
      {"sequence": "ACATAATA", "PBM 8-mer E-score": "0.288 ± 0.01"},
      {"sequence": "ACCCTGTC", "PBM 8-mer E-score": "-0.0879 ± 0.17"},
      {"sequence": "ACGTGTCC", "PBM 8-mer E-score": "0.243 ± 0.037"},
      {"sequence": "CAAGCACC", "PBM 8-mer E-score": "-0.0769 ± 0.043"},
      {"sequence": "AAATAACA", "PBM 8-mer E-score": "0.198 ± 0.039"},
      {"sequence": "AAATGCGA", "PBM 8-mer E-score": "-0.0159 ± 0.018"},
      {"sequence": "ACAGCATG", "PBM 8-mer E-score": "0.305 ± 0.01"},
      {"sequence": "CATGGAAC", "PBM 8-mer E-score": "0.0484 ± 0.039"},
      {"sequence": "CCATGTTA", "PBM 8-mer E-score": "0.103 ± 0.095"},
      {"sequence": "CCGACGGA", "PBM 8-mer E-score": "-0.238 ± 0.0081"},
      {"sequence": "ACATTATA", "PBM 8-mer E-score": "0.158 ± 0.0021"},
      {"sequence": "ATAAAGTA", "PBM 8-mer E-score": "0.18 ± 0.043"},
      {"sequence": "AAAATGAA", "PBM 8-mer E-score": "0.138 ± 0.00081"},
      {"sequence": "CACGTAGC", "PBM 8-mer E-score": "0.0038 ± 0.017"},
      {"sequence": "ACGTGTAA", "PBM 8-mer E-score": "0.35 ± 0.019"},
      {"sequence": "AAGACACG", "PBM 8-mer E-score": "0.246 ± 0.021"},
      {"sequence": "GCTGATGA", "PBM 8-mer E-score": "-0.087 ± 0.06"},
      {"sequence": "CGGACGAG", "PBM 8-mer E-score": "-0.203 ± 0.017"},
      {"sequence": "CACATGTC", "PBM 8-mer E-score": "0.186 ± 0.026"},
      {"sequence": "GTGTTAAC", "PBM 8-mer E-score": "0.0845 ± 0.082"},
      {"sequence": "AACGTGTA", "PBM 8-mer E-score": "0.26 ± 0.0055"},
      {"sequence": "GTATGTTA", "PBM 8-mer E-score": "0.164 ± 0.091"},
      {"sequence": "AGCACGCG", "PBM 8-mer E-score": "0.258 ± 0.035"},
      {"sequence": "CAAAATAA", "PBM 8-mer E-score": "0.239 ± 0.012"},
      {"sequence": "AGCGTGCG", "PBM 8-mer E-score": "0.0436 ± 0.017"},
      {"sequence": "CCTGGCCC", "PBM 8-mer E-score": "-0.288 ± 0.052"},
      {"sequence": "GCCCGCCC", "PBM 8-mer E-score": "0.0723 ± 0.054"},
      {"sequence": "CTAATTAG", "PBM 8-mer E-score": "0.0687 ± 0.053"},
      {"sequence": "AGCTAATG", "PBM 8-mer E-score": "-0.0403 ± 0.0067"},
      {"sequence": "ATGTTTCC", "PBM 8-mer E-score": "0.225 ± 0.092"},
      {"sequence": "GGATGTTA", "PBM 8-mer E-score": "0.0759 ± 0.064"},
      {"sequence": "GACATGGA", "PBM 8-mer E-score": "-0.0676 ± 0.069"},
      {"sequence": "GGCAAGAA", "PBM 8-mer E-score": "0.127 ± 0.016"},
      {"sequence": "ATGCACGA", "PBM 8-mer E-score": "0.172 ± 0.088"},
      {"sequence": "ACACGACC", "PBM 8-mer E-score": "0.0326 ± 0.019"},
      {"sequence": "AATGATAT", "PBM 8-mer E-score": "0.257 ± 0.086"},
      {"sequence": "GCTAAAAC", "PBM 8-mer E-score": "-0.101 ± 0.028"},
      {"sequence": "ACTTGGCA", "PBM 8-mer E-score": "0.0244 ± 0.14"},
      {"sequence": "ATAATTTG", "PBM 8-mer E-score": "0.254 ± 0.031"},
      {"sequence": "CCCCCGCC", "PBM 8-mer E-score": "0.0274 ± 0.11"},
      {"sequence": "AAATGTAG", "PBM 8-mer E-score": "0.144 ± 0.015"},
      {"sequence": "GTCATGTA", "PBM 8-mer E-score": "0.0154 ± 0.027"},
      {"sequence": "AAGTGCCT", "PBM 8-mer E-score": "-0.106 ± 0.055"},
      {"sequence": "ATATGTAA", "PBM 8-mer E-score": "0.239 ± 0.05"},
      {"sequence": "AAAAGTAT", "PBM 8-mer E-score": "0.237 ± 0.021"}
    ]}
  ]
}
